Legend:
Assay in all cases: PBM binding z-score (relative to random genomic background probes); higher = stronger binding; sequences stand for … in GC…GCGATTGACAGCGTAGAATGAAGG
[1] = system: FXR:RXRa (NR concentration 270 nM, RXRa partner concentration 90 nM)
Procedure, shortened: (§1)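 The probes on custom Agilent 4×180K protein-binding microarrays were double-stranded, with 34-nt variable regions bearing direct-repeat seeds, single-nucleotide variants, half-site ablations and random human genomic background sequences. Incubation lasted 1 h with ligand-free nuclear receptor dimers in PBS pH 7.4, 2% milk, 0.02% Triton X-100, 1 mM DTT, 0.2 mg/mL BSA and 0.4 mg/ml salmon testes DNA. Antibodies against each partner (one per run) detected bound dimers, and fluorescence scans were regression-normalized. Binding z-scores take the random background probes as reference.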

[2] = system: LXRa:RXRa (NR concentration 270 nM, RXRa partner concentration 90 nM)
Procedure, shortened: as §1

[3] = system: LXRa homodimer (NR concentration 270 nM)
Procedure, shortened: as §1

[4] = system: LXRb:RXRa (NR concentration 270 nM, RXRa partner concentration 90 nM)
Procedure, shortened: as §1

[5] = system: LXRb homodimer (NR concentration 270 nM)
Procedure, shortened: as §1

[6] = system: PPARa:RXRa (NR concentration 270 nM, RXRa partner concentration 90 nM)
Procedure, shortened: as §1

[7] = system: PPARg:RXRa (NR concentration 180 nM, RXRa partner concentration 90 nM)
Procedure, shortened: as §1

[8] = system: PPARg:RXRa 270nM:90nM, anti-RXR (NR concentration 270 nM, RXRa partner concentration 90 nM)
Procedure, shortened: as §1

[9] = system: PPARg:RXRa 30nM:10nM, anti-RXR (NR concentration 30 nM, RXRa partner concentration 10 nM)
Procedure, shortened: as §1

[10] = system: PPARg:RXRa 90nM:30nM, anti-RXR (NR concentration 90 nM, RXRa partner concentration 30 nM)
Procedure, shortened: as §1

[11] = system: PPARg:RXRa DBDmut IVT, anti-RXR (DBD mutation: RXRa K156A/R161A, NR concentration 270 nM, RXRa partner concentration 90 nM)
Procedure, shortened: as §1

[12] = system: PPARg:RXRa IVT, anti-PPARg (NR concentration 270 nM, RXRa partner concentration 90 nM)
Procedure, shortened: as §1

[13] = system: PPARg DBDmut:RXRa IVT, anti-PPARg (DBD mutation: PPARg1 K132A/R137A, NR concentration 270 nM, RXRa partner concentration 90 nM)
Procedure, shortened: as §1

[14] = system: PPARg DBDmut IVT, anti-PPARg (DBD mutation: PPARg1 K132A/R137A, NR concentration 270 nM)
Procedure, shortened: as §1

[15] = system: PPARg homodimer (NR concentration 180 nM)
Procedure, shortened: as §1

[16] = system: PXR homodimer (NR concentration 270 nM)
Procedure, shortened: as §1

[17] = system: RARa:RXR (NR concentration 270 nM, RXRa partner concentration 90 nM)
Procedure, shortened: as §1

[18] = system: RARa homodimer (NR concentration 270 nM)
Procedure, shortened: as §1

[19] = system: RARb:RXRa (NR concentration 270 nM, RXRa partner concentration 90 nM)
Procedure, shortened: as §1

| Sequence | PBM binding z-score [1] | PBM binding z-score [2] | PBM binding z-score [3] | PBM binding z-score [4] | PBM binding z-score [5] | PBM binding z-score [6] | PBM binding z-score [7] | PBM binding z-score [8] | PBM binding z-score [9] | PBM binding z-score [10] | PBM binding z-score [11] | PBM binding z-score [12] | PBM binding z-score [13] | PBM binding z-score [14] | PBM binding z-score [15] | PBM binding z-score [16] | PBM binding z-score [17] | PBM binding z-score [18] | PBM binding z-score [19] |
| --- | --- | --- | --- | --- | --- | --- | --- | --- | --- | --- | --- | --- | --- | --- | --- | --- | --- | --- | --- |
| CCGTACGGGTCAAGGTTATAGCACGGGTGGTACG | 5.23 | 3.78 | -0.221 | 3.11 | -0.132 | 4.76 | 4.03 | 4.28 | 1.2 | 2.77 | 0.0598 | 2.11 | -0.559 | -1.41 | 1.37 | 0.0308 | 4.49 | -0.0555 | 4.09 |
| ACTAGTGGGTCAGCTGAGGTCACACACAATTCGG | 4.98 | 5.49 | 2.88 | 4.54 | 0.173 | 4.9 | 6.38 | 5.68 | 3.12 | 4.86 | 6.51 | 6.96 | 1.71 | 0.986 | 4.18 | 1.68 | 5.69 | 1.85 | 4.45 |
| GCTCGGGGGACAAGGTCAGAGCTTTGTCCGTAGA | 3.46 | 3.46 | 0.143 | 3.96 | 4.29 | 4.25 | 3.61 | 4.54 | 1.72 | 3.56 | 2.28 | 3.25 | 1.23 | 1.71 | 1.58 | 0.127 | 3.59 | -0.41 | 3.92 |
| TCTCGGAGGACACGAAAGGTGAGAGCTCGACATC | 0.988 | 0.364 | -0.458 | -0.112 | -0.994 | 1.22 | 0.346 | 1.01 | 2.1 | 1.25 | 1.27 | 0.956 | -0.191 | -0.811 | 0.673 | -0.496 | 1.05 | -0.329 | 2.26 |
| CGTCCAAGGTCATAGGAGTTCAGTGAAGACAGAT | 7.7 | 7.41 | 5.13 | 5.15 | 0.66 | 5.9 | 4.86 | 5.44 | 1.9 | 4.2 | 3.09 | 4 | 1.39 | 0.8 | 5.14 | 10.9 | 5.59 | 2.08 | 5.31 |
| TTACCAAGGTCAGCTGAGGTCGTTGATCCAACTC | 6.04 | 5.5 | 2.43 | 4.31 | 0.419 | 4.83 | 3.85 | 4.1 | 1.27 | 2.92 | 2.24 | 3.75 | 0.41 | 0.114 | 1.8 | 3.87 | 4.4 | 0.314 | 5.06 |
| ATCGAAAGGTCGTGAGGTGACTATACAGAAAGGC | 5.54 | 4.2 | 0.422 | 3.45 | 0.557 | 5.49 | 4.59 | 4.64 | 1.98 | 3.39 | 0.761 | 2.62 | 1.76 | 1.47 | 1.55 | 0.227 | 4.52 | 1.01 | 3.99 |
| CTCGAAAGGTCGTGCTTAGGTGAGTATACCAAAC | 4.83 | 3.99 | 0.372 | 3.46 | 0.121 | 4.98 | 2.86 | 4.3 | 1.12 | 2.98 | 1 | 1.93 | 0.335 | 0.228 | 2.19 | 0.515 | 4.22 | 0.262 | 3.72 |
| ATCGAAAGGGCGTGAGGTGAGTATACAGAAAGGC | 0.437 | 0.45 | -0.364 | 0.429 | -0.169 | 1.36 | 0.822 | 0.778 | 0.328 | 0.452 | -0.47 | 1.02 | 0.673 | 0.814 | 0.257 | 0.256 | 1.08 | 0.276 | 1.89 |
| CAAGCTAGGTCAAAGGTCAAAGTCGAGCCAACCA | 8.68 | 7.38 | 5.19 | 7.27 | 2.73 | 7.38 | 12.9 | 10.7 | 12 | 12 | 5.45 | 6.94 | 1.27 | -0.285 | 5.21 | 1.5 | 9.03 | 2.23 | 6.05 |
| CTCGAAAGGTCGGTTGAGGTCAGTATACGGATAA | 5.06 | 5.23 | 1.74 | 3.81 | 0.351 | 3.83 | 1.26 | 2.17 | 0.448 | 1.75 | -0.211 | 1.36 | 0.0267 | 0.122 | 3.1 | 2.85 | 4.9 | 1.04 | 4.13 |
| AATACAGGGTCATTAGGCCAGAGTAGGTACGAAT | 7.31 | 5.48 | 2.17 | 4.27 | 1.52 | 5.58 | 6.71 | 5.91 | 2.62 | 4.89 | 3.37 | 4.54 | 1.38 | 0.677 | 2.55 | 0.493 | 4.48 | 1.06 | 4.04 |
| GCTTACGGGTGAAAGGTTATAGCATGAATAGAAT | 2.96 | 2.79 | 0.142 | 3 | -0.294 | 5.7 | 9.88 | 8.08 | 7.78 | 8.71 | 3.24 | 4.67 | 0.644 | 0.4 | 1.72 | 0.0936 | 4.93 | 0.6 | 2.14 |
| CCTTACGGGTCAAGGTTATCGCACGGGTGGTACG | 6.04 | 3.62 | 0.367 | 2.95 | 0.18 | 5.07 | 4.85 | 5.31 | 2.29 | 3.7 | 2.42 | 3.71 | 0.643 | -0.085 | 2.19 | 0.106 | 4.53 | 0.512 | 4.2 |
| ATACCAAGGTGATCGTGAGTTCGTTGATACTAAC | 0.706 | 0.653 | 0.426 | 0.294 | -0.366 | 0.602 | 0.328 | -0.00894 | 0.101 | -0.0417 | 0.668 | 0.994 | -0.0501 | 0.822 | 0.422 | 3.19 | 0.619 | 0.465 | 0.462 |

From the supplement of paper PMC6555819
